According to PubChem BioAssay (NCATS):
Records with an inconclusive call do not appear. Calls of active or inactive are those of the source. Calls follow the shape of the dose curve; as a rule, active = well fitted inhibition curve with a large enough effect; inconclusive = small, poorly fitted or top-dose-only effect; inactive = flat fitted curve, though single readings scatter.

What was measured:
CRL-7250 = normal cell line; assay: Cytotoxic Profiling of Annotated Libraries Using Quantitative High-Throughput Screening (AID 1296008); conditions: Five cell lines viability, CellTiter-Glo ATP luminescence, 48-72 h; max response: stronger effect = lower value; as to max response: % is scaled to controls: 0 for no effect and ±100 for the full control effect
How it was run: (§1)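 Cells exposed to compounds for 48 or 72 hr at 37 degrees Celsius. Viability read as ATP-coupled luminescence with CellTiter-Glo after 10 min at room temperature.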

HEK293 = assay: as above; conditions: Five cell lines viability, CellTiter-Glo ATP luminescence, 48-72 h; max response: stronger effect = lower value
How it was run: as §1

HaCat [1] = assay: as above; conditions: Five cell lines viability, CellTiter-Glo ATP luminescence, 48-72 h; max response: stronger effect = lower value
How it was run: as §1

KB-3-1 = assay: as above; conditions: Five cell lines viability, CellTiter-Glo ATP luminescence, 48-72 h; max response: stronger effect = lower value
How it was run: as §1

NIH3T3 = assay: as above; conditions: Five cell lines viability, CellTiter-Glo ATP luminescence, 48-72 h; max response: stronger effect = lower value
How it was run: as §1

HACAT [2] = assay: qHTS assay to identify novel small-molecules to repurpose for Merkel cell carcinoma treatment (AID 1296009); conditions: MCC and control cell lines, CellTiter-Glo viability, 72 h; series mostly up to 44.8 µM
How it was run: (§2)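 Dose-response viability screen; 72 hr exposure at 37 degree celsius; CellTiter-Glo added, 10 min room temperature, luminescence read; RLUs scaled between no-cell and DMSO wells.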

HEK293T = assay: as above; conditions: MCC and control cell lines, CellTiter-Glo viability, 72 h; at 44.8 µM (top of the series) unless noted
How it was run: as §2
Also: nearly all actives have a fitted effect of over 60% in size.

C[C@@]12CC[C@@H]3[C@@](CC[C@H]4[C@@]3(C)CCC[C@@]4(C)C(=O)O)(CC1=O)C2
inactive: max response (CRL-7250) -4.96% | max response (HEK293) -6.36% | outcome (HaCat [1]) | max response (KB-3-1) 1.35% | max response (NIH3T3) -5.17% | Potency (HACAT [2])

CN1C2CCC1CC(OC(=O)[C@H](CO)c1ccccc1)C2 (stereo not given in full)
inactive: max response (CRL-7250) 0.824% | max response (HEK293) -10.6% | outcome (HaCat [1]) | max response (KB-3-1) -9.98% | max response (NIH3T3) -25.3% | Potency (HACAT [2])

Cn1cc(-c2ccc3nnc(Sc4ccc5nn(C)cc5c4)n3n2)cn1
inactive: max response (CRL-7250) -2.56% | outcome (HEK293) | max response (HaCat [1]) -20.1% | outcome (KB-3-1) | outcome (HEK293T)

Cc1noc(=O)c2ccc(NC(=O)C(O)(CC(C)(C)c3cccc4c3OCC4)C(F)(F)F)cc12 (stereo not given)
inactive: max response (CRL-7250) 3.52% | max response (HEK293) -10.8% | outcome (HaCat [1]) | outcome (KB-3-1) | max response (NIH3T3) -1.29% | Potency (HACAT [2])

CCOC(=O)c1sc(NC(=O)[C@H](C(C)C)n2c(=O)[nH]c3ccccc3c2=O)nc1C
inactive: outcome (CRL-7250) | max response (HEK293) -9.44% | outcome (HaCat [1]) | max response (KB-3-1) 8.45% | Potency (HACAT [2])

CN(C)C(=O)NC1CCC(CCN2CCN(c3cccc(Cl)c3Cl)CC2)CC1 (stereo not given)
inactive: max response (CRL-7250) 1.18% | max response (HEK293) -2.35% | outcome (HaCat [1]) | max response (KB-3-1) -7.32% | max response (NIH3T3) -6.34% | outcome (HACAT [2]) inactive [at 9.27 µM]

COc1cc(/C=C/C=O)cc(OC)c1O[C@@H]1O[C@H](CO)[C@@H](O)[C@H](O)[C@H]1O
inactive: max response (CRL-7250) -11.6% | max response (HEK293) -3.11% | outcome (HaCat [1]) | outcome (KB-3-1) | max response (NIH3T3) -71.2% | Potency (HACAT [2])
